Screening data from PubChem BioAssay.
NS1 function inh – influenza NS1 inhibition; actives 0.4% (n = 270,000); Potency, µM (doses to about 46.1 µM); calls by dose curve; note: actives are rising curves; nearly all actives have a fitted effect of over 50% in size
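Compounds were scored for reversing the slow growth caused by influenza A NS1 in S. cerevisiae, measured by optical density at 600 nm. Assay medium contained 2% galactose at pH 6.0; NS1-free yeast of the same strain were the positive control.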
Sm TGR block – inhibitors of Schistosoma mansoni thioredoxin glutathione reductase; Potency, µM (highest dose often 114 µM), actives largely listed as inhibitors; Q962Y6; actives 3% (n = 360,000); purified TGR, DTNB reduction, TNB absorbance 405 nm; note: nearly all actives have a fitted effect of over 60% in size
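Kinetic colorimetric format: TGR-catalysed, NADPH-driven DTNB reduction monitored via TNB absorbance. Enzyme dispensed at 20 nM; compound exposure 15 min at room temperature before reaction start.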
Pf growth 96h – inhibits malaria parasite growth, 96 h. P. falciparum luciferase reporter growth, 96 h. Potency, µM (top dose mostly 28.7 µM), usual class: inhibitors. actives 6.9% (n = 320,000). AID 504834
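Readout is luminescence from an integrated firefly luciferase in P. falciparum. Red cells, 2% hematocrit and 0.05% parasitemia final, were cultured with compound through two parasite generations (96 hours) at 37 C, 5% CO2.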
Pf growth 48h – inhibits P. falciparum growth in the first generation, 48 h; P. falciparum luciferase growth in erythrocytes, 48 h; Potency, µM (highest dose often 28.7 µM), most hits filed as inhibitors; actives 5.9% (n = 310,000)
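Growth was read as firefly luciferase luminescence after a 48 h, 37 C, 5% CO2 exposure of compounds to reporter-bearing P. falciparum cultures (0.1% parasitemia, 2% hematocrit final) in Albumax-supplemented RPMI 1640.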
AMA1 RON2 block – disrupts binding of P. falciparum AMA1 to RON2; actives 0.2% (n = 360,000); AlphaScreen AMA1-biotinylated RON2 peptide binding; AID 720542; Potency, µM (titrated, usually from 58.2 µM), hits mostly inhibitors; note: nearly all actives have a fitted effect of over 45% in size
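AMA1 (3D7) with his tag at 25 nM final met compounds first, then biotinylated RON2 peptide at 25 nM; detection used donor plus acceptor beads, 10 µg/mL apiece, read by AlphaScreen after 30 min at room temperature.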
Large screens that a line does not name were inactive. Shown are actives, neighbours in structure and some others; about 11% of the full set was active somewhere. Unless noted, calls come from the whole dose curve; as a rule, active = well fitted curve in the direction sought with a large enough effect; inconclusive = small, poorly fitted or top-dose-only effect, or another doubt; inactive = no such curve, though single readings can be large; an effect the other way counts as inactive or inconclusive.

S=c1[nH]nc(-c2ccccc2)n1/N=C/C=C/c1ccco1	Sm TGR block inconclusive
Cc1oc(-c2ccccc2F)nc1CS(=O)CC(=O)NCc1ccc2c(c1)OCO2 (stereo not given)	NS1 function inh inconclusive (no result: Pf growth 48h)
CCOC(=O)c1sc(NC(=O)C(C)Oc2ccc(OC)cc2)c(C(=O)OCC)c1C (stereo not given)	none (no result: NS1 function inh, Pf growth 96h, Pf growth 48h, AMA1 RON2 block)
Cc1ccc(S(=O)(=O)Nc2ccc(S(=O)(=O)Nc3nccs3)cc2)c([N+](=O)[O-])c1	Pf growth 96h 2.9µM
COC(=O)C1=C(C)N(Cc2ccccc2)C(=NCCc2c[nH]c3ccccc23)N[C@H]1c1cccc(F)c1	none (no result: NS1 function inh, Sm TGR block, Pf growth 96h, Pf growth 48h)
CC(=O)Nc1ccc2c(c1)Cc1c-2cc(Br)c(N)c1Br	none (no result: NS1 function inh, Sm TGR block, Pf growth 96h, Pf growth 48h)
CCCCCCSc1ccc([C@H]2N[C@@](Cc3ccccc3)(C(=O)OC)[C@H]3C(=O)N(C)C(=O)[C@@H]23)cc1OC	Pf growth 96h 2.3µM, Pf growth 48h 3.3µM (no result: NS1 function inh)
Cc1cc(C(F)(F)F)nc(SCc2ccc(C(=O)O)o2)n1	Sm TGR block 14µM
O=C(NCc1ccccc1Cl)C1CCN(S(=O)(=O)c2cccs2)CC1	none
CCOCCCNC(=O)C1(O)c2ccccc2NC(=O)N1c1ccc(C)c(C)c1 (stereo not given)	none
Cc1cc(NC(c2cccnc2)c2c(C)[nH]c3ccccc23)no1 (stereo not given)	Sm TGR block 2.82µM, Pf growth 96h inconclusive
Cc1nn(-c2ccccc2)c(N2CCCC2)c1/C=N/NC(=O)c1ccccc1O	Pf growth 96h 13µM, Pf growth 48h 8.3µM
O=C1[C@@H]2Cc3c([nH]c4ccccc34)C(c3ccccc3)N2C(=O)CN1C1CCN(Cc2ccccc2)CC1 (stereo not given in full)	Pf growth 96h 0.74µM
NC(=O)C1CCN(C(=O)C(Cc2ccccc2)NC(=O)c2ccccc2)CC1 (stereo not given)	none (no result: NS1 function inh)
CCSc1ncc(Cl)c(C(=O)Nc2ccc(S(=O)(=O)Nc3ncccn3)cc2)n1	Pf growth 96h inconclusive
Cc1ccc(S(=O)(=O)c2nnn3c2nc(NC(C)C)c2sccc23)cc1	none (no result: NS1 function inh, Pf growth 96h, Pf growth 48h, AMA1 RON2 block)
COc1cc(NC(=O)C2CCCC2)c(OC)cc1Cl	Pf growth 96h 9.3µM (no result: Pf growth 48h)
O=C(Cn1nnc(-c2cccs2)n1)N1CCOCC1	Pf growth 96h 9.28µM (no result: NS1 function inh)
N#Cc1c(N)sc(=S)c2c1CCCC2	Sm TGR block 28µM
CN(C)S(=O)(=O)c1ccc(C(=O)NCCc2ccco2)cc1	none
COc1ccc(NC(=O)c2oc3ccccc3c2NC(=O)C2CC2)c(OC)c1	AMA1 RON2 block 4.5µM
COc1ccc(NC(=O)COC(=O)CCc2cc(OC)c(OC)c(OC)c2)c([N+](=O)[O-])c1	none
COCCCNc1nc2c(-c3ccc(Cl)cc3)nnn2c2ccccc12	Pf growth 96h 11.7µM
Cc1nc(C)c(C(=O)NNS(=O)(=O)c2ccc([N+](=O)[O-])cc2)s1	none
CCOC(=O)c1ccc(NC(=O)N2CCN(C(=O)C3CCCO3)CC2)cc1 (stereo not given)	Pf growth 96h inconclusive
O=C(O)c1ccc(-n2c(O)c(/C=C3\C=Nc4ccccc43)c(=O)[nH]c2=O)cc1	Sm TGR block inconclusive, Pf growth 96h inconclusive
CCc1ccc(NC(=O)CSc2nc3ccsc3c(=O)n2CCC(=O)O)cc1	Pf growth 96h 7.38µM
COc1ccc(C(=O)Nc2nc(-c3nnn(-c4ccc(C(C)C)cc4)c3C)ns2)cc1	none (no result: NS1 function inh, Pf growth 96h, Pf growth 48h, AMA1 RON2 block)
COc1ccc(-c2nnc3ccc(SCC(=O)Nc4nccs4)nn23)cc1OC	none
CCOc1ccc2ccccc2c1CNc1nnnn1C	none
CCC(=O)n1nc(-c2ccc(Cl)cc2)nc1NCc1ccccc1	Pf growth 96h inconclusive (no result: Pf growth 48h)
CC(C)CN1CC(C(=O)O)CC1=O (stereo not given)	none
COc1ccccc1NC(=O)C1CCN(S(=O)(=O)c2ccc3c(c2)NC(=O)C(C)S3)CC1 (stereo not given)	Pf growth 96h inconclusive, Pf growth 48h 12µM
COc1cc(NC(=O)c2cnc(N)s2)cc(C(=O)Nc2cccc(C(F)(F)F)c2)c1	Pf growth 96h 3.29µM, Pf growth 48h 2.62µM, AMA1 RON2 block inconclusive
Cc1ccnc(NC(c2ccccn2)c2c(C)[nH]c3ccccc23)c1 (stereo not given)	Sm TGR block 0.282µM
Cc1ccc(N2Cc3ccccc3C2=O)cc1	none
CC(Sc1nncn1C)C(=O)Nc1ccc(Cl)cn1 (stereo not given)	none
O=C(CCN1CCc2ccccc2CC1)c1ccc2c(c1)OCCO2	Sm TGR block 0.35µM (no result: Pf growth 48h)
CCN(c1ccccc1)c1nnc(NC(=O)Nc2ccc(C)cc2)s1	none (no result: NS1 function inh, Pf growth 96h, Pf growth 48h, AMA1 RON2 block)
O=C(CCCn1nnnc1CN1CCOCC1)N1CCC(c2ccccc2Cl)C1 (stereo not given)	Sm TGR block inconclusive, Pf growth 48h inconclusive
CC=C(/C(=C/C)c1ccc(O)cc1)c1ccc(O)cc1	Pf growth 96h inconclusive (no result: NS1 function inh, Sm TGR block, AMA1 RON2 block)
S=C(NCc1ccccc1)NC1CCCCC1	none
O=S(=O)(c1ccccc1)N1CCN(C(=S)NCc2ccccc2)CC1	Pf growth 96h 2.1µM, Pf growth 48h 2.6µM (no result: NS1 function inh)
Cc1cccn2c(CNCCCOc3cccnc3)c(C(=O)N3CCOCC3)nc12	Pf growth 96h inconclusive
CCCN1CC(=O)N2C(c3ccccc3)c3[nH]c4ccccc4c3C[C@H]2C1=O (stereo not given in full)	Pf growth 96h inconclusive, Pf growth 48h 2.3µM
CC(=O)N1CCOc2ccc(S(=O)(=O)N(C)c3cccc(C)c3)cc21	none
COc1cc(CN(C)c2ncnc3sccc23)ccc1OC(F)F	Pf growth 96h 13µM, Pf growth 48h inconclusive
O=C(CCC1CCN(C(=O)CC2=CCCCC2)CC1)NCc1ccc(F)cc1	none (no result: NS1 function inh, Sm TGR block, Pf growth 96h, Pf growth 48h)
COc1ccc(C(=O)NCCn2cc(SCC(=O)Nc3ccc4c(c3)OCCO4)c3ccccc32)cc1	none (no result: NS1 function inh, Pf growth 96h, Pf growth 48h, AMA1 RON2 block)
c1ccc(-c2c(-c3ccccc3)n(Cc3ccco3)c3ncnc(NCCCn4ccnc4)c23)cc1	Pf growth 96h 2.1µM, AMA1 RON2 block inconclusive (no result: Pf growth 48h)
O=C(NCCCC(NC(=O)OCc1ccccc1)C(=O)O)OCc1ccccc1 (stereo not given)	NS1 function inh inconclusive, Pf growth 96h 6.6µM
C=CCN1C(=O)/C(=C2/Sc3ccc(OC)cc3N2CC)SC1=S	Pf growth 96h inconclusive
Cc1cc(C(=O)CN2C(=O)NC3(CCCc4ccccc43)C2=O)c(C)n1Cc1ccco1 (stereo not given)	Pf growth 48h 1.7µM (no result: Pf growth 96h, AMA1 RON2 block)
Cc1ccc2nc(-c3ccc(O)c(O)c3)cn2c1	Sm TGR block inconclusive, AMA1 RON2 block 3.5µM
O=C(Nc1ccc2oc(-c3cccnc3)nc2c1)c1ccc(-c2cccc(OC(F)(F)F)c2)o1	Sm TGR block 10µM (no result: NS1 function inh, Pf growth 96h, Pf growth 48h, AMA1 RON2 block)
COc1cccc(C(=O)N(Cc2ccco2)c2c(N)n(Cc3ccccc3)c(=O)[nH]c2=O)c1	Sm TGR block 45µM, Pf growth 96h inconclusive (no result: NS1 function inh)
O=C(NCCCN1CCOCC1)C1CCC(=O)N1CCc1ccccc1 (stereo not given)	Sm TGR block 89.1µM (no result: Pf growth 48h)
c1coc(CNc2c3c(nc4ncnn24)CCC3)c1	none (no result: Pf growth 48h)
C(=C\c1ccccc1)/CN1CCN(C(c2cc3ccccc3o2)c2nnnn2C2CCCCC2)CC1 (stereo not given)	none (no result: NS1 function inh, Sm TGR block, Pf growth 96h, Pf growth 48h)
CCOC(=O)c1ccc(NC(=O)c2c(NCc3cc(OC)ccc3OC)sc3c2CCC3)cc1	none (no result: NS1 function inh, Pf growth 96h, Pf growth 48h, AMA1 RON2 block)
Cc1ccc(C)c(-n2nnnc2SCC(=O)NNC(=O)c2ccco2)c1	Pf growth 96h inconclusive
Cc1ccc(S(=O)(=O)Nc2cc(C(F)(F)F)ccc2N2CCOCC2)cc1C	Pf growth 96h inconclusive, Pf growth 48h 3.3µM
O=C(O)CCc1ccc(-c2ccccc2)n1CC(=O)O	Sm TGR block 35µM (no result: Pf growth 96h)
Cc1ccc(C(=O)/C=C\C(=O)c2ccc(C)cc2)cc1	Sm TGR block 1.78µM
